A selection: hits, their analogues and other compounds. The true share with any hit is near 3.1%.
EP2 mod = EP2 receptor (human) modulation; P43116; EP2-expressing cells, cAMP HTRF FRET, PGE2 co-stimulation; induction, % at 25 µM; 0.83% of 260,000 active;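 active means compounds whose cAMP rise, as percent of the full-agonist control response, exceeds 60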;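 further: rat C6 glioma line stably carrying human EP2 under a CMV promoter; the protocol text gives 20 µM as final concentration; 100% = response of wells given 1 µM PGE2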
PGE2 EP2 inh = EP2 receptor (human) inhibition; C6 glioma cells expressing human EP2, cAMP TR-FRET; cells stimulated with saturating PGE2; 0.52% of 260,000 active; inhibition, % at 25 µM; P43116;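 active means percent inhibition above 40 after rounding to a whole number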;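 further: rat C6 glioma host cells with rolipram phosphodiesterase inhibitor present; the protocol text gives 20 µM as final concentration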
KCC2 mod = modulates chloride dependent transport by human KCC2. Q9H2X9. KCC2 cells, thallium flux FluoZin-2 fluorescence. B-score of Tl+ flux slope (higher = more flux/activation; lower = inhibition) at 10 µM. 2.2% of 190,000 active. AID 1456;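 active means thallium flux slope and its plate-corrected score both differing from the plate sample mean at a set confidence after two filtering rounds, in either direction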;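 further: slope of fluorescence scaled to starting intensity during 10 to 20 s after thallium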
Target sequence (Q9H2X9 whole entry, looked up): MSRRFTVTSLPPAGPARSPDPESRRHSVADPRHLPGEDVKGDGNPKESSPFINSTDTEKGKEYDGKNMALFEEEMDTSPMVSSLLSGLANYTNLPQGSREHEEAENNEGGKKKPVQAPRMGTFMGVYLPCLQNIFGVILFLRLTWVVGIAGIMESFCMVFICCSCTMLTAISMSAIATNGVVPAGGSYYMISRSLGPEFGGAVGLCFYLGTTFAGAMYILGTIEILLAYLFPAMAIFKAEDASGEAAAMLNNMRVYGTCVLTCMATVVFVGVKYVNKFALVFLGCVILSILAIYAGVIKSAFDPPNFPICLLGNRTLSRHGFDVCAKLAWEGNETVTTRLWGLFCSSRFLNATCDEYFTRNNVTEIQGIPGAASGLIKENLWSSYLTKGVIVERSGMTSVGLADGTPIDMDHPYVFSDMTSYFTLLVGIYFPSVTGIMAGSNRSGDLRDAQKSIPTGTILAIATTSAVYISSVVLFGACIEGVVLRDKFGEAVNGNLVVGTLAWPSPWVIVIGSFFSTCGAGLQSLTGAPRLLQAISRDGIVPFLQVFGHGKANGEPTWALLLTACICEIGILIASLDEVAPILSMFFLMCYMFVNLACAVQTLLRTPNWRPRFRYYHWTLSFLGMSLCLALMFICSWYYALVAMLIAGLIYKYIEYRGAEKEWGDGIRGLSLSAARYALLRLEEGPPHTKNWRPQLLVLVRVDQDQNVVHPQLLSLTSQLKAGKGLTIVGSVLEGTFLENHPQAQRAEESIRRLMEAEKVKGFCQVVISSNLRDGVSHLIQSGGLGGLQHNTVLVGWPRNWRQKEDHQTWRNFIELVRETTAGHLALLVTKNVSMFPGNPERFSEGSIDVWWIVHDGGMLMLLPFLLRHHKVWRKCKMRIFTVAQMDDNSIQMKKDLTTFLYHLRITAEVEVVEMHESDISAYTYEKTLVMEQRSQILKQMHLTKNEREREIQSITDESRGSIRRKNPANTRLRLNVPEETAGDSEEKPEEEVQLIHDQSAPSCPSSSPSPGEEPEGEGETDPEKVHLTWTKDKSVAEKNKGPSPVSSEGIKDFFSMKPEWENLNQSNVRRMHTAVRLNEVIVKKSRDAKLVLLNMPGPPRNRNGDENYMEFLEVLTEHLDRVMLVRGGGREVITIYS
S1P3 antagonist = S1P3 (human) receptor antagonism; CHO S1P3 NFAT-BLA reporter, FRET fluorescence, antagonist mode; 0.27% of 170,000 active; Q99500; inhibition, % at 4.98 µM;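 active means inhibition above the plate cutoff, the mean inhibition of test wells on that plate plus 3 SD, cut at about 28% in these data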;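 further: cells challenged with S1P at its EC80 of 0.8 µM; blue over green emission ratio from cleaved BLA substrate after 4 h stimulation; 0% = S1P-stimulated wells and 100% = unstimulated DMSO-only wells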
KCC2 secondary = confirmation of human KCC2 transport modulators. normalised thallium flux (F/F0 slope) at 10 µM. HEK293-KCC2, thallium flux, FluoZin2 fluorescence; hits give high values. 15% of 3,700 active. AID 1713. shares compounds with KCC2 mod;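 active means thallium flux slope above the same plate's solvent-only control mean plus 3 SD; inconclusive means the two replicate wells disagree; inactive means no significant difference from solvent-only control wells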
KCC2 bumet counter = bumetanide-insensitive thallium flux in KCC2 cells with ouabain, counter-screen | HEK293-KCC2 + bumetanide/ouabain, thallium flux FluoZin2; hits give high values | shares compounds with KCC2 mod | normalized thallium flux at 10 µM | AID 1714 | 49% of 3,700 active;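 active means thallium entry rate above the same plate's blocked-transporter control wells by more than 3 SD; inconclusive means the two repeat wells disagree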;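 further: raw slope of fluorescence over initial fluorescence between 10 and 20 s after thallium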
KCC2 sec2 = confirmation of human KCC2 transport modulators | shares compounds with KCC2 mod | normalized thallium flux at 10 µM | 23% of 3,700 active | HEK293-KCC2, thallium flux FluoZin2 fluorescence; actives lie on both sides; F/F0 rise rate, 10–20 s post-thallium;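 active means thallium flux slope more than 3 SD above or below the plate's solvent-only control mean, mostly below; inconclusive means the two repeat wells disagreed; inactive means no significant shift from solvent-only controls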;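 further: raw slope with 0.1% DMSO as baseline and bumetanide as block control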
HEK293 Tl flux = parental HEK flux effect, counter-screen | shares compounds with KCC2 mod | HEK293 parental cells, thallium flux FluoZin2, ouabain; baseline-ratio fluorescence slope, 10–20 s after thallium | thallium flux rate (normalised fluorescence) at 10 µM | 46% of 3,700 active;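 active means thallium flux rate significantly above the same plate's solvent-only control wells, beyond their mean plus 3 SD; inconclusive means the two replicate wells gave conflicting results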
KCC2 retest ouab = modulates human KCC2 on retest with ouabain | raw Tl+ flux slope (below DMSO = inhibition, above = activation) at 10 µM | HEK293-KCC2, thallium flux FluoZin2 fluorescence; bidirectional: low = inhibitor, high = activator | 48% of 3,700 active | shares compounds with KCC2 mod;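 active means thallium flux slope beyond 3 SD from same-plate DMSO control mean in most replicates, usually higher, sometimes lower; inconclusive means repeat tests gave conflicting results; inactive means no significant difference from controls in most replicates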;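 further: slope of initial-normalized fluorescence between seconds 10 and 20 after thallium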
HEK293 Tl flux2 = parental HEK flux effect, counter-screen 2; shares compounds with KCC2 mod; HEK293 parental, thallium flux FluoZin-2 fluorescence slope; thallium flux slope at 10 µM; 33% of 3,700 active;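 active means thallium flux slope above the same plate's solvent-control mean plus 3 SD in both duplicate wells; inconclusive means duplicate wells that disagreed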;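 further: run without ouabain in cells lacking the KCC2 cotransporter; slope of fluorescence scaled to its starting value between 10 and 20 s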
An asterisk follows results filed as active.

`CCOc1nc(-c2ccc(OC)cc2)ccc1-c1noc(-c2cccnc2)n1` gave EP2 mod -15, PGE2 EP2 inh 2 and KCC2 mod -0.063.
`COCc1cc(C)nc(OCC(=O)N/N=C/c2ccco2)c1C#N` gave EP2 mod 29, PGE2 EP2 inh 7, KCC2 mod 0.66 and S1P3 antagonist -9.
COc1ccccc1NC(=O)CSc1nnc(CNC(=O)c2ccco2)o1 was read as EP2 mod 15 and PGE2 EP2 inh 12.
Screening CCOc1ccc(C(=O)NCCCN(CC)CC)cc1 returned EP2 mod 10, PGE2 EP2 inh 10, KCC2 mod 0.99 and S1P3 antagonist -16.
For CCCCn1c(-c2csc(CC)c2)n[nH]c1=S the results were EP2 mod 39, PGE2 EP2 inh 1, KCC2 mod 14*, S1P3 antagonist 6, KCC2 secondary 0.012*, KCC2 bumet counter 0.054*, KCC2 sec2 0.034, HEK293 Tl flux 0.022*, KCC2 retest ouab 0.044* and HEK293 Tl flux2 0.012*.
`Cc1cccc(Cn2c(O)c(N=NC(=S)Nc3ccccc3F)c3ccccc32)c1` gave EP2 mod -14, PGE2 EP2 inh 3, KCC2 mod 6.8*, S1P3 antagonist -12, KCC2 secondary 0.011, KCC2 bumet counter 0.031*, KCC2 sec2 0.037, HEK293 Tl flux inconclusive, KCC2 retest ouab inconclusive and HEK293 Tl flux2 0.011.
O=C(Nc1sc2c(c1C(=O)O)CCCC2)c1cccs1 was read as EP2 mod -13, PGE2 EP2 inh 8, KCC2 mod -0.28 and S1P3 antagonist 8.
Screening O=C(NNC(=S)NC(=O)c1ccco1)c1ccc(NC(=O)c2ccccc2)cc1 returned EP2 mod -3, PGE2 EP2 inh 5, KCC2 mod -0.57 and S1P3 antagonist -10.
Screening CSc1ccccc1NC(=O)c1cc(C)on1 returned EP2 mod 2 and PGE2 EP2 inh 5.
Screening C/C(=N\NC(=S)NCc1ccccc1)c1ccc(C)o1 returned EP2 mod -1, PGE2 EP2 inh 7, KCC2 mod 5.4*, S1P3 antagonist -11, KCC2 secondary 0.0061, KCC2 bumet counter 0.015*, KCC2 sec2 0.029, HEK293 Tl flux 0.012*, KCC2 retest ouab inconclusive and HEK293 Tl flux2 0.011.
CCCCCCCC(=O)NNC(=O)c1c(O)c2ccccc2n(CC)c1=O was read as EP2 mod -9, PGE2 EP2 inh 6, KCC2 mod 11*, S1P3 antagonist -19, KCC2 secondary 0.0052, KCC2 bumet counter 0.016*, KCC2 sec2 0.033, HEK293 Tl flux 0.017*, KCC2 retest ouab inconclusive and HEK293 Tl flux2 0.019*.
Screening Cn1c(O)c(N=NC(=O)C2COc3ccccc3O2)c2ccccc21 (configuration not stated) returned EP2 mod -11, PGE2 EP2 inh 2, KCC2 mod -0.23 and S1P3 antagonist -11.
`COc1ccc(C(=O)Nc2nc3c(s2)CCc2c-3cnn2C)cc1OC` gave EP2 mod -76 and PGE2 EP2 inh 11.
Cc1cnc(NC(=O)c2cc3c(C)nn(-c4ccccc4)c3s2)s1 was read as EP2 mod 4, PGE2 EP2 inh 3 and KCC2 mod -0.069.
O=C1/C(=C/c2ccc(Cl)cc2)NC(=S)N1Cc1cccnc1 was read as EP2 mod -46, PGE2 EP2 inh 5, KCC2 mod 5.2*, S1P3 antagonist -15, KCC2 secondary 0.007, KCC2 bumet counter 0.0088*, KCC2 sec2 0.035, HEK293 Tl flux 0.01*, KCC2 retest ouab 0.021 and HEK293 Tl flux2 0.011.
For COc1ccc(-c2cc(CCCC(=O)NCCc3ccccc3)no2)cc1 the results were EP2 mod -64, PGE2 EP2 inh 7, KCC2 mod -4.3*, S1P3 antagonist 0, KCC2 secondary 0.009, KCC2 bumet counter 0.0067, KCC2 sec2 inconclusive, HEK293 Tl flux 0.007, KCC2 retest ouab 0.016* and HEK293 Tl flux2 0.01.
`Cc1ccc(S(=O)(=O)N(CCC(=O)O)Cc2ccc(Cl)cc2)cc1` gave EP2 mod 7, PGE2 EP2 inh 13, KCC2 secondary 0.0059, KCC2 bumet counter 0.0067*, KCC2 sec2 0.022*, HEK293 Tl flux 0.0072, KCC2 retest ouab 0.013* and HEK293 Tl flux2 0.011.
`N#Cc1nc(Cc2cccc3ccccc23)oc1N1CCOCC1` gave EP2 mod -14, PGE2 EP2 inh 3, KCC2 mod -6*, S1P3 antagonist 2, KCC2 secondary 0.0068, KCC2 bumet counter 0.0044, KCC2 sec2 0.022*, HEK293 Tl flux 0.0075, KCC2 retest ouab 0.012* and HEK293 Tl flux2 0.01.
`CCOc1ccc(C(Nc2cccnc2)c2cc(Cl)c3cccnc3c2O)cc1` (configuration not stated) gave EP2 mod 16, PGE2 EP2 inh 9, KCC2 mod 5*, S1P3 antagonist 8, KCC2 secondary 0.0089, KCC2 bumet counter 0.014*, KCC2 sec2 0.034, HEK293 Tl flux 0.018*, KCC2 retest ouab inconclusive and HEK293 Tl flux2 0.01.
For COc1cccc(OC)c1C(=O)N1CCC(c2nc3c(nnn3Cc3ccc(F)cc3)c(=O)[nH]2)CC1 the results were EP2 mod -17 and PGE2 EP2 inh 14.
Screening CN1CCN(C(=O)c2cc(COc3ccc(F)cc3Cl)on2)CC1c1ccccc1 (configuration not stated) returned EP2 mod -5, PGE2 EP2 inh 2 and S1P3 antagonist 2.
Screening CC(=O)c1c(C)[nH]c(-c2ccccc2)nc1=S returned EP2 mod 5, PGE2 EP2 inh 3, KCC2 mod 14*, S1P3 antagonist -6, KCC2 secondary 0.017*, KCC2 bumet counter 0.022*, KCC2 sec2 0.031, HEK293 Tl flux 0.013*, KCC2 retest ouab 0.025 and HEK293 Tl flux2 inconclusive.
`O=C(Cn1cnc2ccccc2c1=O)Nc1nnc(SCc2ccccc2)s1` gave EP2 mod -10, PGE2 EP2 inh 3, KCC2 secondary 0.0089, KCC2 bumet counter 0.0067, KCC2 sec2 0.029, HEK293 Tl flux 0.009*, KCC2 retest ouab 0.021 and HEK293 Tl flux2 inconclusive.
